# Source: publication PMC4336329 (PLoS ONE, 2015)
# About 14,000 (4.5%) of roughly 310,000 compounds showed an effect of 50% or more. The effect is printed as a negative number. The full list was thinned out, with strong results kept by preference.
# Target: human ether-à-go-go-related gene (hERG) potassium channel (human, UniProt Q12809)
# Test: primary screen, population patch clamp on CHO cells stably expressing hERG; higher = less effect of the substance
# 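Further: peak tail current of the secondary pulse compared with the same well before compound.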
# Chain of human ether-à-go-go-related gene (hERG) potassium channel (Q12809 whole entry, looked up): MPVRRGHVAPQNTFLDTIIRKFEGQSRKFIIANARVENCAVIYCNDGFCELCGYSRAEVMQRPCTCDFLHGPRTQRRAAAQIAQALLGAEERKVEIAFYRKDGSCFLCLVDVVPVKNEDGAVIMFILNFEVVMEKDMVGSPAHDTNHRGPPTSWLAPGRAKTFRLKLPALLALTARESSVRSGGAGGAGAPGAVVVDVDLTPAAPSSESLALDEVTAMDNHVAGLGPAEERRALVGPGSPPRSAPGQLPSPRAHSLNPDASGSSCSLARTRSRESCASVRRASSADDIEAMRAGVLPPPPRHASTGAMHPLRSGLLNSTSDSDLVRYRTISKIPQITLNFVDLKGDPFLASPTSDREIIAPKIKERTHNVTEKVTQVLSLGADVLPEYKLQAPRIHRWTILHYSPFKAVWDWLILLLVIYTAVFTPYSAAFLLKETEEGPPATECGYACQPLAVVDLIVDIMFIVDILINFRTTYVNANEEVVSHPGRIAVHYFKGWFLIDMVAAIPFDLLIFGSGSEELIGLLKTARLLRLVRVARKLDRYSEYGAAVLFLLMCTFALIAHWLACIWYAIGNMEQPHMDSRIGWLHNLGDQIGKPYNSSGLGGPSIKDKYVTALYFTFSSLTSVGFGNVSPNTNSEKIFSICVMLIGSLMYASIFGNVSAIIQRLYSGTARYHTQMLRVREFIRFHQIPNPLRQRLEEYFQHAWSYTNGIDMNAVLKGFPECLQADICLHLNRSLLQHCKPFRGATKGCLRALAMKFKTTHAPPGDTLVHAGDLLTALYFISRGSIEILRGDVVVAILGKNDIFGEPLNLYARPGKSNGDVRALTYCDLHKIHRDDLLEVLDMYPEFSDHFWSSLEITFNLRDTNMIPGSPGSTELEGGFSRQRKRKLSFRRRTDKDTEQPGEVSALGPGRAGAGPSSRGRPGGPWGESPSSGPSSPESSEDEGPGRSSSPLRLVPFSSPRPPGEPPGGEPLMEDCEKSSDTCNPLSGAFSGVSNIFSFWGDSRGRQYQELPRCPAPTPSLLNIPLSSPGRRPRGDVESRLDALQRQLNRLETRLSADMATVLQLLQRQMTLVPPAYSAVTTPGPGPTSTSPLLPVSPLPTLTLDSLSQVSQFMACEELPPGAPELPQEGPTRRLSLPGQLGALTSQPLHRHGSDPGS
row,SMILES,"hERG current change (%, negative = inhibition) at 10uM"
1,CCCCOc1ccc(C(=O)N2CCNC(=O)C2CC(=O)OC(C)C)cc1 (stereo not drawn),13.1%
2,O=C(/C=C/c1ccc([N+](=O)[O-])cc1)NCc1cccnc1,-42.7%
3,COc1ccc(C2CC(c3ccc(Cl)cc3)=NN2C(C)=O)cc1 (stereo not drawn),-23.5%
4,CC1CCCCC1N1CCN(C(=O)c2cccc(F)c2)CC1.O=C(O)C(=O)O (stereo not drawn),-17.5%
5,CC(=O)N(CN1C(=O)c2ccccc2C1=O)c1cccc(C)c1,4.43%
6,Cc1ccc(C)c(S(=O)(=O)N2CCN(C(=O)c3ccc(OCc4c(C)noc4C)cc3)CC2)c1,-21.9%
7,CCN(CC)c1ccc(NC(=O)Cn2cc3c(n2)CCC(C)C3)c(C)c1 (stereo not drawn),-3.35%
8,COc1cccc(NC(=O)CCC(=O)Nc2cccc(OC)c2)c1,10.5%
9,CCn1nc(C)cc1C(=O)NC1CCCc2c1cnn2-c1cc(F)cc(F)c1 (stereo not drawn),-5.58%
10,CCOCCCn1c(SCC(=O)Nc2ccc(OC)cc2)nc2ccccc2c1=O,-11%
11,Cc1ccc(-n2cc(CNC(C)Cc3cnccn3)c(-c3cccc(C)c3)n2)cc1 (stereo not drawn),-73.8%
12,CC(C)N1CCC(N2CCN(CCCn3cccn3)CC2CCO)CC1 (stereo not drawn),-28%
13,CCn1cc(CN(C)S(=O)(=O)c2ccc3ccccc3c2)c(C)n1,-1.17%
14,CC(C)Cc1nc2oc3c(NCC4CCCO4)ncnc3c2c2c1CCC2 (stereo not drawn),-35.8%
15,O=C(Cn1nc(C(F)F)cc1C1CC1)N1CCCC1,1.61%
16,CCc1ccc(CN2CCSCC2)cc1,7.39%
17,CCC(N=c1cc(-c2ccc(OC)c(OC)c2)oc2ccc(C)cc12)C(=O)O (stereo not drawn),-20.7%
18,O=C(O)CCCNC(=O)/C(=C\c1ccccc1F)NC(=O)c1ccccc1,13.4%
19,O=C(CSc1nc2c(cnn2-c2ccccc2)c(=O)[nH]1)N1N=C(c2cccs2)CC1c1ccc(F)cc1 (stereo not drawn),16%
20,CCCn1c(=O)c(C(=O)NNC(=O)c2cccc([N+](=O)[O-])c2)c(O)c2ccccc21,-21.7%
21,Cc1ccc2nc3c(cc(C(=O)NCc4ccco4)c(=N)n3C3CCCC3)c(=O)n2c1,-75.8%
22,[2H]c1c([2H])c([2H])c(-c2nc(N3CCCCCC3)sc2C(=O)c2ccccc2)c([2H])c1[2H],-2.19%

row,SMILES,"hERG current change (%, negative = inhibition) at 10uM"
1,O=C(NCCO)/C(=C/c1ccc2c(c1)OCO2)NC(=O)c1ccc(Br)cc1,-69.5%
2,O=C(Nc1c(C(=O)N2CCC(N3CCCCC3)CC2)oc2ccccc12)c1ccc(F)cc1,-65.8%
3,O=C(CN1CCN(Cc2ccc3c(c2)OCO3)CC1)N1CCc2[nH]c3ccc(F)cc3c2C1,-62.8%
4,COc1ccc(-c2c/c(=N\c3nc(-c4ccccc4)c(C)s3)c3ccccc3o2)cc1O,4.17%
5,COc1ccc(OC)c(/C=N/NC(=O)CSc2nnc(C)n2-c2ccccc2)c1,-12.4%
6,CC1CCCC(C)N1NC(=S)Nc1ccc(OC(F)F)cc1 (stereo not drawn),-68.3%
7,O=C1c2ccccc2C(=O)N1CCCCSc1nnnn1-c1ccccc1,-51.7%
8,O=C(CNC(=O)c1ccccc1)OCC(=O)c1ccc(Cl)s1,0.566%
9,COC(=O)CN=Cc1c(C)[nH]n(-c2ccccc2)c1=O,-1.99%
10,O=C(O)CSCC(=O)Nc1cccc(C(F)(F)F)c1,-6.67%
11,CC(=O)Nc1ccc(OS(=O)(=O)c2ccc(Cl)cc2)cc1,-24.5%
12,COC(=O)CSc1cc([N+](=O)[O-])cc2c1c(C1OCCO1)nn2-c1ccccc1,-5.4%
13,COc1ccc(OCCn2c(N)nc3ccccc32)cc1,-67.4%
14,CC(C)C[C@H](NC(=O)c1nc[nH]c1C(=O)N[C@@H](CC(C)C)C(=O)OCc1ccccc1)C(=O)OCc1ccccc1,16.2%
15,O=C(CCCn1c(SCC(=O)NCC2CCCO2)nc2ccccc2c1=O)NCC1CCCO1 (stereo not drawn),-5.18%
16,Nc1c2c(nc3sc4c(c13)CCCC4)CCCC2,-70.4%
17,Cc1cc2c(cc1C)C(c1cc(Br)ccc1F)CC(=O)N2 (stereo not drawn),8.78%
18,COc1ccc(C2=C(C=Nc3c(C)n(C)n(-c4ccccc4)c3=O)C(c3ccccc3C)c3ccccc3O2)cc1OC (stereo not drawn),11.7%
19,CN(CCc1ccccn1)C(=O)CCC1CCCN(C(=O)c2ccccn2)C1 (stereo not drawn),21.8%
20,CCN(CC)CCN(C(=O)c1ccc(N2C(=O)CCC2=O)cc1)c1nc2cc3c(cc2s1)OCCO3.Cl,-27.6%
21,O=C(CSCc1ccccc1)N=Nc1c(O)[nH]c2ccccc12,-19.1%
22,CCn1c(SCc2ccc(Cl)cc2)nnc1-c1ccccc1,-44.4%

row,SMILES,"hERG current change (%, negative = inhibition) at 10uM"
1,COc1ccccc1NC(=O)CCS(=O)(=O)c1cc2c(cc1Cl)NC(=O)CO2,1.94%
2,COc1ccc(NC(=O)/C(=C/c2cccs2)NC(=O)c2ccco2)cc1,-21.1%
3,CC(C)/C=C/CN1CCCC(N2CCN(c3cccc(Cl)c3)CC2)C1 (stereo not drawn),-50.7%
4,CC(=O)c1cccc(CN2CCN(CC(C)C)C(CCO)C2)c1 (stereo not drawn),5.29%
5,O=C(/C=C/c1ccc(S(=O)(=O)N2CCOCC2)cc1)NCc1ccccc1,-4.31%
6,O=C(c1cnn2c1NC(c1ccc(Br)cc1)CC2C(F)(F)F)N1CCN2CCCC2C1 (stereo not drawn),-63.5%
7,S=C(Nc1ccc(Cl)cc1)NC1CCN(Cc2ccccc2)CC1,-39.9%
8,COc1ccc(CCN(Cc2cccs2)S(=O)(=O)c2ccc(-n3cnnn3)cc2)cc1OC,-52.5%
9,CCc1nc2ccccc2n1CCc1ccccc1.Cl,-16.6%
10,CN1CCN(CCCNC(=O)c2cc3c(=O)oc4ccccc4c3s2)CC1,-14.2%
11,O=C(O/N=C\c1ccc(N2CCCCC2)c([N+](=O)[O-])c1)c1ccc(Cl)cc1Cl,-1.17%
12,CCN(CC)CCOc1ccccc1OC.O=C(O)C(=O)O,-11%
13,COc1ccc(CN2CCC(n3nccc3NC(=O)CCOc3ccccc3)CC2)cc1C,-68.7%
14,O=C(Nc1ccncc1)c1ccc([N+](=O)[O-])cc1Cl,-3.15%
15,Cc1ccc(C(=O)N/C(=C\c2ccco2)C(=O)NCCCN2CCOCC2)cc1C,-12.7%
16,COc1ccc(C2=CC(c3ccc(Cl)cc3)n3cnnc3N2)cc1OC (stereo not drawn),-52%
17,CN1CCN(CC(C)(C)NS(=O)(=O)c2ccc(Cl)cc2)CC1,-20.4%
18,Cc1ccc(NC(=O)N2CCCC2C(=O)Nc2ccc(-n3cnnn3)c(C)c2)cc1 (stereo not drawn),-18.7%
19,O=C(Cc1cccc2ccccc12)N1CC[C@@]2(O)CCCC[C@H]2C1,12.5%
20,CCN1CCCC1CNC(=O)c1cc2c(OC)cccc2[nH]1 (stereo not drawn),-20.8%
21,O=C(NCc1ccco1)C1CCN(S(=O)(=O)c2ccc(-n3cnnn3)cc2)CC1,-70.5%
22,COc1ccc(/C=N/NC(=O)c2ccc(Br)cc2)cc1CN1CCOCC1,-64.8%

row,SMILES,"hERG current change (%, negative = inhibition) at 10uM"
1,O=C(CSCc1ccccc1)Nc1ccccc1,8.79%
2,CCOc1cccc(CN2CCC(N3CCC(C(=O)NCC4CCCO4)CC3)CC2)c1 (stereo not drawn),-10.5%
3,N#Cc1cc([N+](=O)[O-])ccc1NC(=O)CSc1n[nH]c(=O)n1C1CC1,1.42%
4,CCOc1ccc2nc(SCC(=O)Nc3ccc4[nH]c(=O)[nH]c4c3)[nH]c2c1,27%
5,C=CCn1c(SCC(=O)NC2CCS(=O)(=O)C2)nc2sc(CC)cc2c1=O (stereo not drawn),-47.8%
6,O=C(NCCO)c1nc(NCCO)c2ccccc2n1,10.3%
7,COC(=O)c1cccc(Cn2cc([N+](=O)[O-])cn2)c1,8.41%
8,CCN1CCN(CCOc2ccccc2-c2ccccc2)CC1.O=C(O)C(=O)O,-32.9%
9,COc1ccc2c(COC(=O)CC3Sc4ccccc4NC3=O)cc(=O)oc2c1 (stereo not drawn),-44.1%
10,O=C(NCc1ccco1)C1CCCN(S(=O)(=O)c2ccc(-n3cnnn3)cc2)C1 (stereo not drawn),-61.8%
11,O=C(c1ccc(N2CCOCC2)c([N+](=O)[O-])c1)N1CCCC(C(F)(F)F)C1 (stereo not drawn),2.23%
12,COc1ccc(C[C@H]2CN3C(=NC[C@@H]3Cc3ccc(O)cc3)N2C[C@H](C)NC(=O)CCC2CCCCC2)cc1,-66.1%
13,Brc1ccc2ncnc(NCc3ccco3)c2c1,-39.5%
14,CN(CC(=O)NCCCc1ccccc1)S(=O)(=O)c1ccc(Br)cc1,-7.88%
15,COc1ccc(-n2cnnc2SCC(=O)NC2CCS(=O)(=O)C2)cc1 (stereo not drawn),8.52%
16,Cc1cc(C(=O)Nc2ccccn2)cs1,3.35%
17,Cc1nn(C(=O)c2ccco2)c(C)c1Sc1ccc([N+](=O)[O-])cc1,20.8%
18,Cc1cc(OCc2cc(C(=O)N(C)CC3CCOCC3)no2)cc(C)c1Cl,-69%
19,CS(=O)(=O)N1N=C(c2ccccc2)CC1c1ccc2c(c1)OCO2 (stereo not drawn),13.9%
20,CCOc1cccc(-c2c(C(=O)N/N=C(\C)c3ccncc3)nnn2-c2nonc2N)c1,-43.6%
21,Cc1ccc(C)c(OCc2cc(C(=O)N3CCN(c4ccccc4)CC3)no2)c1,-31.4%
